# From paper PMC7862700, “An all-to-all approach to the identification of sequence-specific readers for epigenetic DNA modifications on cytosine”
# Experiments:
# Test in all cases: DAPPL (digital affinity profiling via proximity ligation, sequencing); 10 mM Tris-HCl pH 7.5, 50 mM NaCl, 1 mM DTT, 4% glycerol, room temperature, 30 min; GST-TFs on glutathione beads, 16-mer random dsDNA library, 0.1% formaldehyde crosslink after washing; high values mean tight binding
# FLI1 = molecular target: T1, FLI1 (Homo sapiens, UniProt Q01543 1-452); details: protein: recombinant; tags: N-terminal GST; dsDNA, one strand shown
# T1 sequence: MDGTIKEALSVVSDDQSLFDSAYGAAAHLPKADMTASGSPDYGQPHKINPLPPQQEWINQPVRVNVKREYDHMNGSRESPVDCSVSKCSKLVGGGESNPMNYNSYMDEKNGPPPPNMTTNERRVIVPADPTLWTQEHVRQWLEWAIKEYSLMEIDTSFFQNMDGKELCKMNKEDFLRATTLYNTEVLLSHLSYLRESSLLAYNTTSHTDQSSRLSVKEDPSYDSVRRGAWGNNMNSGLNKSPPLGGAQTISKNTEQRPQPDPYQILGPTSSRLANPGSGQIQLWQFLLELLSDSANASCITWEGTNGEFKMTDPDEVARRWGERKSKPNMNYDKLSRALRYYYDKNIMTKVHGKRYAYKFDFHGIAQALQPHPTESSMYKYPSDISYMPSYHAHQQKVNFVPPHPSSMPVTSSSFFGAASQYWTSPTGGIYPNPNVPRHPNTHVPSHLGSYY
# Method in brief: (§1)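 After expression in yeast as GST fusions, human transcription factors were bound to glutathione beads, DNA-barcoded and mixed with a tag-only sample. The pools were incubated with 200 nmole of a 16-mer random double-stranded DNA library in Tris/NaCl/DTT/glycerol buffer (30 min, room temperature), washed and crosslinked with 0.1% formaldehyde. Proximity ligation with BsaI/T4 ligase ran for 1 h at 37 °C, before PCR amplification and sequencing on an Illumina NextSeq500. Binding signal is a hexamer's read frequency for a factor divided by its frequency for the tag-only sample.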
# ELK1 = molecular target: T2, ELK1 (Homo sapiens, UniProt P19419 1-428); details: protein: recombinant; tags: N-terminal GST; dsDNA, one strand shown
# T2 sequence: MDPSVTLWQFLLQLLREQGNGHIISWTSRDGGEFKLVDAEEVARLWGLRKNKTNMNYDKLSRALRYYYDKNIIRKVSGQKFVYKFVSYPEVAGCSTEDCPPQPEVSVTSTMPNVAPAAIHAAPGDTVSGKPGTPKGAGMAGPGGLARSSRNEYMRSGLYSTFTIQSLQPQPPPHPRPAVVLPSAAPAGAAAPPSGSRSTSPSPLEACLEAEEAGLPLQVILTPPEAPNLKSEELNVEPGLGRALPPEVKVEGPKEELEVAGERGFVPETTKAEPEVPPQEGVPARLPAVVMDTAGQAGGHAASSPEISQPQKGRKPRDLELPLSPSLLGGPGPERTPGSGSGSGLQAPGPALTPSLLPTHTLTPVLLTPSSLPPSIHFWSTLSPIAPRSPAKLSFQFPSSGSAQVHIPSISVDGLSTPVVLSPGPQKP
# Method in brief: as §1
# GABPA = molecular target: T3, GABPA (Homo sapiens, UniProt Q06546 1-454); details: protein: recombinant; tags: N-terminal GST; dsDNA, one strand shown
# T3 sequence: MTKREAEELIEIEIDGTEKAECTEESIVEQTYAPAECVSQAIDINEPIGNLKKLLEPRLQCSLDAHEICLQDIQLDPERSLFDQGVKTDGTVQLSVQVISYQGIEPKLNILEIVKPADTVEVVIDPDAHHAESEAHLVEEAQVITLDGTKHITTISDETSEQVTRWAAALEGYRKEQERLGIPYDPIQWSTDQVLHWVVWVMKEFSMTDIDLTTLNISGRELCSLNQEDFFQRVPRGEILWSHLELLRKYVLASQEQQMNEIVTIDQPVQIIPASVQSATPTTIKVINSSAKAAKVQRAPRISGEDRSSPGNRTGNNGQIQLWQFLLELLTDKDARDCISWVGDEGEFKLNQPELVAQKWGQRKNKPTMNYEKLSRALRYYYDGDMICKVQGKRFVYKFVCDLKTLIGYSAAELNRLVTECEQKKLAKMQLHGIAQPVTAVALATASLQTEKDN
# Method in brief: as §1
# ERG = molecular target: T4, ERG (Homo sapiens, UniProt P11308 1-479); details: protein: recombinant; tags: N-terminal GST; dsDNA, one strand shown
# T4 sequence: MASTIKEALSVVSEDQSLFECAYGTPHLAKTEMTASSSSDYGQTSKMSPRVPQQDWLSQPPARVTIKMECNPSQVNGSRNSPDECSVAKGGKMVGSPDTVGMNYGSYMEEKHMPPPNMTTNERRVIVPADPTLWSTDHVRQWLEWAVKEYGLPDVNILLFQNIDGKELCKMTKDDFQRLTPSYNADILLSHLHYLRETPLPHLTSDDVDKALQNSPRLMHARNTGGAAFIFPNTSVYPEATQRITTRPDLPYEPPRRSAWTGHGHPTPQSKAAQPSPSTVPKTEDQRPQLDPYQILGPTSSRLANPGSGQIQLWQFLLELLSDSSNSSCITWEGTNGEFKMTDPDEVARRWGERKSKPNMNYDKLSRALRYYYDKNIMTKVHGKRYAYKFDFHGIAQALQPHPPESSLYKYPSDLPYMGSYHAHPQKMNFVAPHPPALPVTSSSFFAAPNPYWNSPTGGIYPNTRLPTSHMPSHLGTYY
# Method in brief: as §1
# ELF1 = ELF1 (Homo sapiens, UniProt P32519 1-619); details: protein: recombinant; tags: N-terminal GST; dsDNA, one strand shown
# Sequence of ELF1 (P32519 whole entry): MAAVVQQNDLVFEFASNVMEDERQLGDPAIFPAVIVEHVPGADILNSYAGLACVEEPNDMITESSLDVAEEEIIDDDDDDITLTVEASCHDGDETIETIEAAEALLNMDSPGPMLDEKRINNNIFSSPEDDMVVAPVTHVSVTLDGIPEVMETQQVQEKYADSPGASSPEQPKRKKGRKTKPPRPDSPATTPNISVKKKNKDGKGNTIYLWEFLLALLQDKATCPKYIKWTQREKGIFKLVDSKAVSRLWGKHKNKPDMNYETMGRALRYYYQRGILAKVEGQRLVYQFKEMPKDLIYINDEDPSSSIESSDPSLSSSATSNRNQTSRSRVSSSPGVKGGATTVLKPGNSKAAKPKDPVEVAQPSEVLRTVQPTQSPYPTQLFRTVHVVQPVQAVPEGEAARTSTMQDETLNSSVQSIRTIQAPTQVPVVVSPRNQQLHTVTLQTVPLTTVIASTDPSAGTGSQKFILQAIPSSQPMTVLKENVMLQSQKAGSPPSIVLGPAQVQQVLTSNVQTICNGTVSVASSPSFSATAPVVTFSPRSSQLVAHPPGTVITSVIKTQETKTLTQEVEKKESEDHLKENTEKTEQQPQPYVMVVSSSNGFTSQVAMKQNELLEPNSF
# Method in brief: as §1
# EHF = molecular target: T5, EHF (Homo sapiens, UniProt Q9NZC4 1-300); details: protein: recombinant; tags: N-terminal GST; dsDNA, one strand shown
# T5 sequence: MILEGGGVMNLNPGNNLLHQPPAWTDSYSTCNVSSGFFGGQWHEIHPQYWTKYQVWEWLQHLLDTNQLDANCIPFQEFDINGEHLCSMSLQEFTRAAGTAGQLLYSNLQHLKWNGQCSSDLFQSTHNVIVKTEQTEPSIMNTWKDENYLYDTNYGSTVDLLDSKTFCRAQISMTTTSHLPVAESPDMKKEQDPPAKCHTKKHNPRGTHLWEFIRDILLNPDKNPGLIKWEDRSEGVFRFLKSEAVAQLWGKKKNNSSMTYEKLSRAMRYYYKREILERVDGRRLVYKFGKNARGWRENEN
# Method in brief: as §1
# SPIB = SPIB (Homo sapiens, UniProt Q01892 1-262); details: protein: recombinant; tags: N-terminal GST; dsDNA, one strand shown
# Sequence of SPIB (Q01892 whole entry): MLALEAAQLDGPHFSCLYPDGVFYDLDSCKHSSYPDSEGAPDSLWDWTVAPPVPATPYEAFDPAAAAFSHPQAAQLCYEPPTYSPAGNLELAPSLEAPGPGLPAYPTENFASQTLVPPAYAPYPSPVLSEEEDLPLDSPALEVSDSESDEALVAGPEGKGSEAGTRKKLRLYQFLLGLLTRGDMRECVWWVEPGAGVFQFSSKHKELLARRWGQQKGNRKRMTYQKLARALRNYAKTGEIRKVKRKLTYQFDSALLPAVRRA
# Method in brief: as §1
# ELK3 = molecular target: T6, ELK3 (Homo sapiens, UniProt P41970 1-407); details: protein: recombinant; tags: N-terminal GST; dsDNA, one strand shown
# T6 sequence: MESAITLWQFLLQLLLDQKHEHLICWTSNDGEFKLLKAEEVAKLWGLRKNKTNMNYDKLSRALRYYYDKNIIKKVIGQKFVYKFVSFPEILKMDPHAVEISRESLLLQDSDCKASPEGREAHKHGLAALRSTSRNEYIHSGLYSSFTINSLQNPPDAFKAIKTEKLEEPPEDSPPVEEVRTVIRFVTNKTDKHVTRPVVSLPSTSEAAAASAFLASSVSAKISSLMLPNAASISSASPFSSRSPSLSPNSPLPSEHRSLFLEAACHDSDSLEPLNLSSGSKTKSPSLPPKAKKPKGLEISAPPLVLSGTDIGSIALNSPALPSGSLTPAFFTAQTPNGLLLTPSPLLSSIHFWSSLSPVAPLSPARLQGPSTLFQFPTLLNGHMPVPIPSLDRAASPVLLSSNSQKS
# Method in brief: as §1
# FEV = molecular target: T7, FEV (Homo sapiens, UniProt Q99581 1-238); details: protein: recombinant; tags: N-terminal GST; dsDNA, one strand shown
# T7 sequence: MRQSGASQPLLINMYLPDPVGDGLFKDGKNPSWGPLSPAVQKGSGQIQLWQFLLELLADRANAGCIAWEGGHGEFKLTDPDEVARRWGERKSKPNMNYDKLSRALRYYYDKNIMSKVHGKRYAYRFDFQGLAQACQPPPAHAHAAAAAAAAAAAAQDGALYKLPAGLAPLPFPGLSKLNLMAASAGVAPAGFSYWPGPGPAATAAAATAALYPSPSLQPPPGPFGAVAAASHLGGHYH
# Method in brief: as §1
# ETV5 = ETV5 (Homo sapiens, UniProt P41161 1-510); details: protein: recombinant; tags: N-terminal GST; dsDNA, one strand shown
# Sequence of ETV5 (P41161 whole entry): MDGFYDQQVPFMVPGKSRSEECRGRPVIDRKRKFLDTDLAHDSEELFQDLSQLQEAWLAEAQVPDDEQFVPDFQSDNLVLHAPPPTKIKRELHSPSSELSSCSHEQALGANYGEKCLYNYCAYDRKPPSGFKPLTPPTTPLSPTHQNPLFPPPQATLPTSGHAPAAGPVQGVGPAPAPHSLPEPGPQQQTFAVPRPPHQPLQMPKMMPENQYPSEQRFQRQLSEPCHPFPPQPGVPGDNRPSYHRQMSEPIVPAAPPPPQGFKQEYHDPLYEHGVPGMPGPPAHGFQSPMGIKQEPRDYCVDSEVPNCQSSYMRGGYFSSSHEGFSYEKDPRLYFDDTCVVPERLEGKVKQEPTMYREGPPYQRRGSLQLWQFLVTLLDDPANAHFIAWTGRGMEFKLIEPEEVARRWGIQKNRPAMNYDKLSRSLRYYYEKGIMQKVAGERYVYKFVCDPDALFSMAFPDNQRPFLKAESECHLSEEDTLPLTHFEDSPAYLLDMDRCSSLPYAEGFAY
# Method in brief: as §1
# HSF1 = HSF1 (Homo sapiens, UniProt Q00613 1-529); details: protein: recombinant; tags: N-terminal GST; chain copies: 3; dsDNA, one strand shown
# Sequence of HSF1 (Q00613 whole entry): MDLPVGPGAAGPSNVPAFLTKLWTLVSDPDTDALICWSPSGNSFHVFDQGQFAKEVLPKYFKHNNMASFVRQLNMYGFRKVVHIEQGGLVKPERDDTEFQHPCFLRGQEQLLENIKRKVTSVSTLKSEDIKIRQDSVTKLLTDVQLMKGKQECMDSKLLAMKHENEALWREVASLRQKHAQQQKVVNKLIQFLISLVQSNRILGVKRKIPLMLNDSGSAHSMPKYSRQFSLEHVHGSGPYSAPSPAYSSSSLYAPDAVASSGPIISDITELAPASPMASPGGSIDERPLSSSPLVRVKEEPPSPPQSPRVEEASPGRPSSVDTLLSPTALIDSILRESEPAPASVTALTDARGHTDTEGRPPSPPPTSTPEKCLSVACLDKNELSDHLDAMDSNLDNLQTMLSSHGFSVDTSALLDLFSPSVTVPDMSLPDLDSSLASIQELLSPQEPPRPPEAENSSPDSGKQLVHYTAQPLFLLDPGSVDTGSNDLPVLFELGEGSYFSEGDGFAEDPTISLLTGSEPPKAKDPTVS
# Method in brief: as §1
# SPIC = molecular target: T8, SPIC (Homo sapiens, UniProt Q8N5J4 1-248); details: protein: recombinant; tags: N-terminal GST; dsDNA, one strand shown
# T8 sequence: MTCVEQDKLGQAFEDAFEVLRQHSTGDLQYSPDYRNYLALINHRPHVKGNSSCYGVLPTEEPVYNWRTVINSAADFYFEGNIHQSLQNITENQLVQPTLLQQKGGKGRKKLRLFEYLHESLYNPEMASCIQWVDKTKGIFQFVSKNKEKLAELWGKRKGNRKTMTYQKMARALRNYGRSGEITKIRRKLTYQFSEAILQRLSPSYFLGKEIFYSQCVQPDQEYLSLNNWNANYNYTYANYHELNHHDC
# Method in brief: as §1
# ELF4 = ELF4 (Homo sapiens, UniProt Q99607 1-663); details: protein: recombinant; tags: N-terminal GST; dsDNA, one strand shown
# Sequence of ELF4 (Q99607 whole entry): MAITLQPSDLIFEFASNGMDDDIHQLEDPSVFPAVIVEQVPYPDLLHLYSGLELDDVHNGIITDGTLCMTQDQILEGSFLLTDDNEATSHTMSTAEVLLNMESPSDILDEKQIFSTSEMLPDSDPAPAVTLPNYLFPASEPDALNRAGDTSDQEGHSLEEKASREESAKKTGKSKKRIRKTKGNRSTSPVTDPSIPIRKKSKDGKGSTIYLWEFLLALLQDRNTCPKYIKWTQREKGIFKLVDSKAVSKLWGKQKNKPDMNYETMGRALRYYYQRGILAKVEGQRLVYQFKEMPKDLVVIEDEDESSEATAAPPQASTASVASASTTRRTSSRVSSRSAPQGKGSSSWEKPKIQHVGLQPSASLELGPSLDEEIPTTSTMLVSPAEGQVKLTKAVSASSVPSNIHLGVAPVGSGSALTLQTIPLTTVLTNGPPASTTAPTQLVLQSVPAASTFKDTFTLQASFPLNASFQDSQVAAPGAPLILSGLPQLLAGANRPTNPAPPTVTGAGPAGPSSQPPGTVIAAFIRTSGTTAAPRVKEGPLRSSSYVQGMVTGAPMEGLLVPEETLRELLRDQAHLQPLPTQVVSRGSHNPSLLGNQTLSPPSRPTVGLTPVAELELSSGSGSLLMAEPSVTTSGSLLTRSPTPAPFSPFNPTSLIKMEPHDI
# Method in brief: as §1
# ELK4 = molecular target: T9, ELK4 (Homo sapiens, UniProt P28324-2 1-405); details: protein: recombinant; tags: N-terminal GST; dsDNA, one strand shown
# T9 sequence: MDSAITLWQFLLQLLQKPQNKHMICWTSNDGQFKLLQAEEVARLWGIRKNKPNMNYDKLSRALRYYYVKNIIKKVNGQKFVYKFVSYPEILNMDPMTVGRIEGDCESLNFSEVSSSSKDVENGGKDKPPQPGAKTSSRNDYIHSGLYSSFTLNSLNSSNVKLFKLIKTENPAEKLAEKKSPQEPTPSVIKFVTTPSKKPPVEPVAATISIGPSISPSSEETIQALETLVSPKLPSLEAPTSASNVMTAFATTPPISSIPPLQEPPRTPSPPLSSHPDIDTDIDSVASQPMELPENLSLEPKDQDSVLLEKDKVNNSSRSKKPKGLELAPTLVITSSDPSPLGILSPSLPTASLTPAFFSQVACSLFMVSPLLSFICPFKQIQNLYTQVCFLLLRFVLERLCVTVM
# Method in brief: as §1
# ETV2 = molecular target: T10, ETV2 (Homo sapiens, UniProt O00321 1-342); details: protein: recombinant; tags: N-terminal GST; dsDNA, one strand shown
# T10 sequence: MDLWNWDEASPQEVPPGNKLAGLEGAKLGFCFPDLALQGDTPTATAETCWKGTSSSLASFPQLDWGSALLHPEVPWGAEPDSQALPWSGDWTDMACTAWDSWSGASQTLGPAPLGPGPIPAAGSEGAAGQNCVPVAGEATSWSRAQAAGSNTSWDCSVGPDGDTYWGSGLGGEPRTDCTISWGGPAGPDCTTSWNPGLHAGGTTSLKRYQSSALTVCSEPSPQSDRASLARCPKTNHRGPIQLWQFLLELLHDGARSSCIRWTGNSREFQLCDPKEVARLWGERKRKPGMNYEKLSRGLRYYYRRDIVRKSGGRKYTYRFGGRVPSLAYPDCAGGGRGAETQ
# Method in brief: as §1
# ELF3 = molecular target: T11, ELF3 (Homo sapiens, UniProt P78545 1-371); details: protein: recombinant; tags: N-terminal GST; dsDNA, one strand shown
# T11 sequence: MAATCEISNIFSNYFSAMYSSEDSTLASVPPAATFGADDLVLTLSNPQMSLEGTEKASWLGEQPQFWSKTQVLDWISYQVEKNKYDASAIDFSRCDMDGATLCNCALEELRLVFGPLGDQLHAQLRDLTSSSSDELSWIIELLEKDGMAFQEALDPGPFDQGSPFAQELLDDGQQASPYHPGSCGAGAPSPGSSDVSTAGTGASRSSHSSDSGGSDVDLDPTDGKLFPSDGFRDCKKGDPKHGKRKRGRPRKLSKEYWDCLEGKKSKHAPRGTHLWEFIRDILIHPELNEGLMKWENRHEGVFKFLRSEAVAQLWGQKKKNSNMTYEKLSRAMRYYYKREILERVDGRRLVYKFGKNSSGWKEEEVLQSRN
# Method in brief: as §1
# ETV1 = ETV1 (Homo sapiens, UniProt P50549 1-477); details: protein: recombinant; tags: N-terminal GST; dsDNA, one strand shown
# Sequence of ETV1 (P50549 whole entry): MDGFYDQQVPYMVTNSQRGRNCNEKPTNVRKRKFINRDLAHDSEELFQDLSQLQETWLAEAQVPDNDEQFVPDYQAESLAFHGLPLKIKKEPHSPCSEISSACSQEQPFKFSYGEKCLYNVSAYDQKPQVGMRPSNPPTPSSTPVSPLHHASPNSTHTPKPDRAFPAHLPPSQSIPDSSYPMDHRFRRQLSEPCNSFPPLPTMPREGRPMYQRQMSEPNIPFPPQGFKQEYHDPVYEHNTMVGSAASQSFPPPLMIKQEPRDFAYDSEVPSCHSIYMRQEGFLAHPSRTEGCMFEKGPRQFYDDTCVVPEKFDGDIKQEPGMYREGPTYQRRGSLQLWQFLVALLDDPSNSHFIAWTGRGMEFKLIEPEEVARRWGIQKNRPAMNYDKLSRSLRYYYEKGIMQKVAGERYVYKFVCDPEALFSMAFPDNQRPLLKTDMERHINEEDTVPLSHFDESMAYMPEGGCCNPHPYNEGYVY
# Method in brief: as §1
sequence,measurement,setting,value
CAACGA,binding signal,FLI1,"1.05 fold enrichment (6-mer frequency, TF over GST control)"
same,binding signal,ELK1,"1.08 fold enrichment (6-mer frequency, TF over GST control)"
same,binding signal,GABPA,"1.08 fold enrichment (6-mer frequency, TF over GST control)"
same,binding signal,ERG,"1.07 fold enrichment (6-mer frequency, TF over GST control)"
same,binding signal,ELF1,"1.1 fold enrichment (6-mer frequency, TF over GST control)"
same,binding signal,EHF,"1.01 fold enrichment (6-mer frequency, TF over GST control)"
same,binding signal,SPIB,"1.03 fold enrichment (6-mer frequency, TF over GST control)"
same,binding signal,ELK3,"1.09 fold enrichment (6-mer frequency, TF over GST control)"
same,binding signal,FEV,"1.01 fold enrichment (6-mer frequency, TF over GST control)"
same,binding signal,ETV5,"1.02 fold enrichment (6-mer frequency, TF over GST control)"
same,binding signal,HSF1,"1 fold enrichment (6-mer frequency, TF over GST control)"
same,binding signal,SPIC,"1.1 fold enrichment (6-mer frequency, TF over GST control)"
same,binding signal,ELF4,"1.1 fold enrichment (6-mer frequency, TF over GST control)"
same,binding signal,ELK4,"1.14 fold enrichment (6-mer frequency, TF over GST control)"
same,binding signal,ETV2,"1.01 fold enrichment (6-mer frequency, TF over GST control)"
same,binding signal,ELF3,"1.08 fold enrichment (6-mer frequency, TF over GST control)"
same,binding signal,ETV1,"1 fold enrichment (6-mer frequency, TF over GST control)"
